The structures appear in SMILES notation. “And” between values parts separate entries of the source, which are not always exact repeats. Equal entries are not always repeated. The source made the active and inactive calls.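 How the source made its calls, unless noted: active means z-score of at least 1.8 in each of two replicates, scored against plate mean and spread of sample wells; inactive means the rest.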

The record followed here is PubChem BioAssay.

Experiment [1] is described as follows: yeast 75Q aggregation reduction – 75Q-TubU reporter (AID 1593). The settings on record: Yeast 75Q polyglutamine aggregation reporter.
Experiment [2] in a line: blockers of cytochrome c efflux from mitochondria – biochemical, purified mitochondria (AID 1603).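 Further: mouse liver mitochondria challenged with calcium chloride; signal normalized to the plate average as 100%.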 The settings on record: stronger effect = lower value.
Experiment [3] is described as follows: polyglutamine aggregate formation blockers (AID 1604). The settings on record: polyglutamine-induced protein aggregation inhibition assay; stronger effect = higher value; tested at 2.5 µM.
A short description of experiment [4]: Wnt pathway potentiators raising nuclear beta-catenin – imaging, WNT3A-conditioned medium, mouse C2C12, NPC library, primary screen (AID 1117326; in the data active means nuclear beta-catenin stimulation mostly above about 4.2%, no sharp cut-off; inactive means mostly below about 10%). The conditions noted are these: stronger effect = higher value.
The nature of experiment [5]: stimulators of insulin release from INS-1E, primary screen, cell-based, 5 mM glucose, NPC library (AID 1117329;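 active means compound raises insulin release from rat beta cells at 5 mM glucose, no numeric limit stated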). The conditions noted are these: rat INS-1E insulin secretion, at 10 µM, stronger effect = higher value.
Experiment [6] in a line: growth inhibition of GSK3B-pretreated HCT116 cells – cell-based, CellTiter-Glo, 0.2 to 20 µM (AID 1117336;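 active means compounds lowering colon cancer cell viability after pretreatment blocking the GSK3B kinase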). The settings on record: HCT116 viability after GSK3B inhibitor, at 20 µM, stronger effect = higher value. (In ATP-based viability assays light output follows the ATP content of the culture.)
Experiment [7] can be described thus: inhibition of endothelial tube formation, primary screen, imaging, VEGF stimulated, CD31 staining, tube area, NPC library (AID 1117340;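 active means compound that reduces growth-factor-driven endothelial tube area in a mixed cell culture, no cutoff stated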). The conditions noted are these: VEGF-stimulated ADSC/ECFC co-culture, at 10 µM, stronger effect = higher value.
Experiment [8] in a line: GLP1 release stimulators, primary, NCI-H716, NPC library (AID 1117341;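 active means compound raises GLP1 secretion from the human gut endocrine cells, with no numeric limit stated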). The conditions noted are these: NCI-H716 cells, at 10 µM, stronger effect = higher value.
The nature of experiment [9]: HCT116 colon cancer cell growth inhibition, primary screen, CellTiter-Glo luminescence, NPC library (AID 1117342;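 active means compounds that lower survival of HCT116 colon cancer cells in the luminescence readout, no numeric limit stated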). The settings on record: at 20 µM (top of the series).
A short description of experiment [10]: reduced SW480 viability measured with CellTiter-Glo, NPC library, primary (AID 1117343;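 active means compounds that lower viability of the colon cancer cells in the luminescence readout, with no numeric limit stated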). The conditions noted are these: CellTiter-Glo luminescence; at 20 µM (top of the series).
A short description of experiment [11]: NPC library primary testing for decreased DLD-1 cell viability via CellTiter-Glo (AID 1117346;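 active means compounds that lower survival of DLD-1 colon cancer cells in the luminescence readout, no cutoff given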). The conditions noted are these: DLD-1 viability, CellTiter-Glo luminescence; at 20 µM (top of the series).
Experiment [12] concerns the target 6-phosphogluconate dehydrogenase, decarboxylating (Homo sapiens) (UniProt P52209). Nature of the experiment: inhibition of human phosphogluconate dehydrogenase – biochemical, recombinant enzyme, NADPH absorbance, primary screen (AID 1159550;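 active means at least 20% inhibition of 6-phosphogluconate dehydrogenase activity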). The settings on record: recombinant 6PGD, NADPH absorbance 341 nm; at 10 µM; stronger effect = higher value.
A short description of experiment [13]: EMT-state selective cytotoxicity in co-culture – imaging, PC-3E GFP, TEM4-18 mCherry, primary screen (AID 1345086;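 active means compounds killing one labelled cell type while sparing the other, by normalised counts and ratio limits, not self-fluorescent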;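 on all read-outs here: cells exposed to compound for 72 h before imaging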;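 on red/green cell ratio (normalised): normalised mesenchymal count divided by normalised epithelial count so high means epithelial killing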). The settings on record: PC-3E GFP / TEM4-18 mCherry co-culture, imaging cell counts, at 1 µM; for red/green cell ratio (normalised): actives lie on both sides.
Experiment [14] concerns Aerobactin synthetase IucA (Klebsiella pneumoniae hvKP1). Nature of the experiment: IucA enzyme inhibition, primary screen, biochemical, Spectrum library (AID 1346200; call rule not given here;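 further: 100% = wells without compound and 0% = wells lacking enzyme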). The settings on record: malachite green pyrophosphate, A620, at 8 µM, stronger effect = lower value.
A short description of experiment [15]: MELAS cybrid and Rieske KO viability enhancers – cell-based, MELAS cybrids, Rieske KO mouse fibroblasts, CellTiter-Glo, primary screen (AID 1508586;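 active means mean z-score across replicates of 1.96 or higher in either the MELAS or the Rieske mutant cell line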;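 further: z relative to plate mean and SD of compound and empty wells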). The settings on record: low glucose.
The target in experiment [16] is NAD(+) hydrolase SARM1 (Homo sapiens) (UniProt Q6SZW1). Nature of the experiment: blocking NAD cleavage by SARM1 SAM-TIR – cell lysate, NAD-Glo luminescence (AID 1508614;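 active means compound whose remaining NAD level is above about 45 nM, limit read from the data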). The settings on record: SAM-TIR HEK293T lysate NADase, at 1 µM, stronger effect = higher value.
Chain of NAD(+) hydrolase SARM1 (Homo sapiens) (Q6SZW1 whole entry, looked up, the tested form may be a part): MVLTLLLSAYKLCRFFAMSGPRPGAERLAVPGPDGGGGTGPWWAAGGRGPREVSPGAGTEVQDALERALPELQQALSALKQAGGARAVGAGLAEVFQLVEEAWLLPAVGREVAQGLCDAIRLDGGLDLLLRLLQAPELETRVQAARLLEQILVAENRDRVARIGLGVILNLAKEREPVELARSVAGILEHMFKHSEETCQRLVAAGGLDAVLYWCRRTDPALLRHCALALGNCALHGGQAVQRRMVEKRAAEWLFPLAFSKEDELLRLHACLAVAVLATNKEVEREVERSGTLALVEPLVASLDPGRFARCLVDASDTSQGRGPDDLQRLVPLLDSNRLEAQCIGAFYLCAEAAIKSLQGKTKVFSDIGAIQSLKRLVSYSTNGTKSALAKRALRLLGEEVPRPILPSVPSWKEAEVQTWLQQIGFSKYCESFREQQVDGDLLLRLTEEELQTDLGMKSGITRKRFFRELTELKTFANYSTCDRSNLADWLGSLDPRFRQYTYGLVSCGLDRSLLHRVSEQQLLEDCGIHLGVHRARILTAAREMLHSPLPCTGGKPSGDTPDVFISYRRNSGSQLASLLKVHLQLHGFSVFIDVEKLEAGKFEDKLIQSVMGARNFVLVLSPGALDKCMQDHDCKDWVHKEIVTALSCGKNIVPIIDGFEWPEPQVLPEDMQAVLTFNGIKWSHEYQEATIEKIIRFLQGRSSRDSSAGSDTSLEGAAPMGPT
Experiment [17] addresses Mitogen-activated protein kinase 7 (Homo sapiens) (UniProt Q13164). Nature of the experiment: Gal4-ERK5 driven luciferase induction – cell-based, HTS, primary screen (AID 1508626;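 active means luciferase signal above three times the same-plate solvent-only control wells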;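 further: luciferase driven by Gal4-ERK5 fusion binding five Gal4 sites before minimal TATA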). The conditions noted are these: HeLa Gal4-ERK5 transactivation, 18 h, at 5 µM, stronger effect = higher value.
Experiment [18] can be described thus: galactose survival enhancers in mitochondrial complex I cybrids – cell-based, galactose medium, ATP luminescence, primary screen (AID 1645843).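 Further: positive z means more ATP and so rescue of galactose-driven cybrid death.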 The settings on record: complex I mutant cybrid cells, 72 h, stronger effect = higher value.
The nature of experiment [19]: viability loss with induced miR-34 in A549 – imaging, A549 dox-inducible miR-34, nuclei and caspase counts, primary screen (AID 1347080;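 active means compounds whose cell count with miR-34 switched on is under 0.7 times the count with it off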). The conditions noted are these: A549 miR-34 inducible, Hoechst nuclei count, 48 h.
The mark [20] stands for this setting: measured here: epithelial PC-3E GFP cell survival.
The mark [21] stands for this setting: measured here: mesenchymal TEM4-18 mCherry cell survival.
[22] abbreviates: MELAS cybrid survival, CellTiter-Glo 48 h, stronger effect = higher value.
[23] abbreviates: Rieske KO mouse fibroblast survival, CellTiter-Glo 72 h.

Chain of 6-phosphogluconate dehydrogenase, decarboxylating (Homo sapiens) (P52209 whole entry, looked up): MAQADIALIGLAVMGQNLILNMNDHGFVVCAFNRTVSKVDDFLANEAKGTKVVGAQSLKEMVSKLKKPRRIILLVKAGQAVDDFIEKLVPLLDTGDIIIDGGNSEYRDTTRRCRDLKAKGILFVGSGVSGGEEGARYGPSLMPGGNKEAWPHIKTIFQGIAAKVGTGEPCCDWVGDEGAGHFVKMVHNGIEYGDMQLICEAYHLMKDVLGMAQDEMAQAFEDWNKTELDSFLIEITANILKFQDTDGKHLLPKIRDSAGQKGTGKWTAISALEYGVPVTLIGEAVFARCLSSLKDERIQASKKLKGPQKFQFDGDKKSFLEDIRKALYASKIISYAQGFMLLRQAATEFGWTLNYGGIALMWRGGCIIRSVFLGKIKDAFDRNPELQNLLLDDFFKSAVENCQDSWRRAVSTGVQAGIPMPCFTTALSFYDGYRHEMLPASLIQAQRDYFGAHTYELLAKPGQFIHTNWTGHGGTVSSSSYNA
Chain of Mitogen-activated protein kinase 7 (Homo sapiens) (Q13164 whole entry, looked up, the tested form may be a part): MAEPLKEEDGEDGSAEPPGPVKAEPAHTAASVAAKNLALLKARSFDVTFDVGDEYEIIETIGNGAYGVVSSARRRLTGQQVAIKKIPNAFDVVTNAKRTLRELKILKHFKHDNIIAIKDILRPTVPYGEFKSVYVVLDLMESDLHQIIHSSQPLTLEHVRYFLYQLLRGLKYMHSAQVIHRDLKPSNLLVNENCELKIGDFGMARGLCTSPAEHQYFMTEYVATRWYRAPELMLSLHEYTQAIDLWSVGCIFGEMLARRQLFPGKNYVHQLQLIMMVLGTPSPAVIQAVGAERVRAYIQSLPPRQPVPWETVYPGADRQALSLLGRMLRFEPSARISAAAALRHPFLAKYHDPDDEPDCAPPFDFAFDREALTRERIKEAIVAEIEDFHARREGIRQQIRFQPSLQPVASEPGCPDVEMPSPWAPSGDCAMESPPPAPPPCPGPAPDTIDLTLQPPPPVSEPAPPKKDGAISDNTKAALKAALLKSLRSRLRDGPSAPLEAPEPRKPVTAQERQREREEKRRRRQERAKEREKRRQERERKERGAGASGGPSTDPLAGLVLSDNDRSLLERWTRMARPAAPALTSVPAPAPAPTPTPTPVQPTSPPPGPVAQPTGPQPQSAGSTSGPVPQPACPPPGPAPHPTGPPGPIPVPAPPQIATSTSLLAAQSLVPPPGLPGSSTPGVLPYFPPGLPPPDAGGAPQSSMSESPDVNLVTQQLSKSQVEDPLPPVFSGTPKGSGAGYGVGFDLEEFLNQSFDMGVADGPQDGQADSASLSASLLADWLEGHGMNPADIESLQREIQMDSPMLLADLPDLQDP

In general, inhibition refers to the drop in the measured response relative to a control, in per cent. With `O=P1(N(CCCl)CCCl)NCCCO1` (configuration not stated), the score in experiment [1] amounted to 0.77. Also, in experiment [2], the cytochrome c release ratio came to 1. In experiment [3], this compound had an inhibition of aggregation of 69.7%. In addition, the nuclear beta-catenin stimulation in [4] (at 10 µM) was 1% (inactive); in experiment [4] (stimulation, at 2 µM), 0.9%. Further, the insulin secretion stimulation in experiment [5] is -1% (inactive). The viability decrease in experiment [6] was -1.15% (inactive). Besides, the tube area decrease in [7] was 16.1% (inactive). In experiment [8], the GLP1 secretion stimulation is 1.6% (inactive). The inhibition of viability in experiment [9] was -24.2% (inactive). In addition, the values for the viability decrease (inhibition) in experiment [10] and in [11] were 101% (active) and -8.15% (inactive), respectively. Further, in experiment [12], the inhibition is -5.23% (inactive). Besides, the red/green cell ratio (normalised) in experiment [13] is 1.26 (inactive). In addition, the normalised cell number in experiment [13] (setting [20]) worked out at 1.18; in experiment [13] (setting [21]), 1.48. The activity remaining in experiment [14] is 120% (inactive). Also, the z-score in experiment [15] (setting [22]) was 0.187 (inactive) and -0.193 (inactive); in [15] (setting [23]), -0.0217 and -1.38; in [18], 0.055 (inactive) and 0.19 (inactive) and -0.255 (inactive). For the same compound, in [16], the remaining NAD was 10 nM (inactive). Moreover, the luciferase signal in [17] is 84 AU (inactive).
Regarding `COC(=O)C1=CCCN(C)C1`, the score in experiment [1] was determined as 1.73. Moreover, in [2], the cytochrome c release ratio came to 0.68. The compound further registered an inhibition of aggregation in experiment [3] of 81.4%. The nuclear beta-catenin stimulation in experiment [4] (at 10 µM) is 4.2% (inactive); in experiment [4] (stimulation, at 2 µM) it was 2.3%. Also, the insulin secretion stimulation in [5] is -0.6% (inactive). Further, the viability decrease in [6] is -6.9% (inactive). For the same compound, the tube area decrease in experiment [7] was 25.2% (inactive). Besides, the GLP1 secretion stimulation in experiment [8] is -0.8% (inactive). The inhibition of viability in experiment [9] was -3.33% (inactive). Besides, the viability decrease (inhibition) in experiment [10] was 8.4% (inactive); in [11], -18.9% (inactive). In addition, the inhibition in experiment [12] was -2.35% (inactive). The red/green cell ratio (normalised) in [13] was 1.16 (inactive). Further, the normalised cell number in [13] (setting [20]) worked out at 0.91; in experiment [13] (setting [21]) it was 1.07. The activity remaining in [14] is 112% (inactive). For the same compound, the z-score is -0.328 (inactive) in experiment [15] (setting [22]), 0.482 in experiment [15] (setting [23]) and -0.47 (inactive) in [18]. The remaining NAD in experiment [16] is 10 nM (inactive). In experiment [17], the luciferase signal was 52 AU (inactive).
As for `CCCC(C)(COC(N)=O)COC(=O)NC(C)C` (configuration not stated), the score in experiment [1] stood at 1.44. Also, the cytochrome c release ratio in experiment [2] worked out at 0.68. Moreover, in experiment [3], the inhibition of aggregation is 85.8%. Also, the nuclear beta-catenin stimulation was 0.1% (inactive) in experiment [4] (at 10 µM) and -0.6% in experiment [4] (stimulation, at 2 µM). Further, the insulin secretion stimulation in [5] is 3.4% (inactive). The viability decrease in [6] was -38.7% (inactive). For the same compound, the tube area decrease in [7] is 14.3% (inactive). Moreover, in experiment [8], the GLP1 secretion stimulation is -1.3% (inactive). The inhibition of viability in [9] was -14.1% (inactive). Also, the values for the viability decrease (inhibition) in experiment [10] and in experiment [11] were -5.3% (inactive) and -12.4% (inactive), respectively. Further, in experiment [12], the inhibition was -0.85% (inactive). Moreover, the red/green cell ratio (normalised) in experiment [13] is 1.05 (inactive). Further, the normalised cell number in experiment [13] (setting [20]) is 1.17; in experiment [13] (setting [21]), 1.23. In addition, in experiment [14], the activity remaining is 115% (inactive). Further, the fold change in experiment [19] (stronger effect = lower value) was 0.952 (inactive) and 0.896 (inactive) and 0.902 (inactive); in [19] (measured here: relative caspase fold change +Dox/-Dox), 1.07 and 1.02 and 3.4. Moreover, the cell count in experiment [19] (measured here: total cells with miR-34 induction, stronger effect = lower value) is 10700 and 9140 and 11300; in experiment [19] (measured here: total cells without miR-34 induction), 11200 and 10200 and 12600. The z-score in [15] (setting [22]) was 0.305 (inactive); in experiment [15] (setting [23]), 0.223; in experiment [18] it was 1.27 (inactive). Besides, in experiment [16], the remaining NAD is 10 nM (inactive). Besides, in experiment [17], the luciferase signal was 40 AU (inactive).
For the compound `CC(C)N(CCC(C(N)=O)(c1ccccc1)c1ccccn1)C(C)C` (configuration not stated), the score in experiment [1] was determined as 1.39. Moreover, in experiment [2], the cytochrome c release ratio amounted to 1.18. In experiment [3], the inhibition of aggregation is 70.4%. Also, the nuclear beta-catenin stimulation was 0.5% (inactive) in experiment [4] (at 10 µM) and 1.2% in [4] (stimulation, at 2 µM). In addition, the insulin secretion stimulation in experiment [5] is 0.8% (inactive). Moreover, the viability decrease in experiment [6] was -17.4% (inactive). For the same compound, the tube area decrease in experiment [7] is 15.3% (inactive). In addition, the GLP1 secretion stimulation in experiment [8] was -2.8% (inactive). Also, the inhibition of viability in experiment [9] was -3.87% (inactive). Moreover, the viability decrease (inhibition) in experiment [10] was 18.8% (inactive); in experiment [11], -13.7% (inactive). Moreover, the inhibition in experiment [12] was 5.28% (inactive). Besides, the red/green cell ratio (normalised) in experiment [13] is 1.1 (inactive). Moreover, the normalised cell number is 1.22 in experiment [13] (setting [20]) and 1.34 in [13] (setting [21]). Further, the activity remaining in experiment [14] is 102% (inactive). Moreover, the z-score was -0.238 (inactive) and 0.483 (inactive) in experiment [15] (setting [22]); -0.211 and 0.374 in experiment [15] (setting [23]); 0.14 (inactive) and 0.36 (inactive) and 1.19 (inactive) in experiment [18]. Moreover, the remaining NAD in experiment [16] is 10 nM (inactive). In addition, the luciferase signal in experiment [17] was 32 AU (inactive).
